Screening results deposited in PubChem BioAssay by Broad Institute.
aSyn UTR act = Activators working through SNCA 5'UTR binding (MLPCN) | alpha-synuclein 5'UTR reporter, activators screen | activity score, % (tested at 7.5 µM), hits read low | 7.1% of 300,000 active; in the data active = activity score below about -60%
* = called active by the depositor. The list is a sample of the results.

SMILES	aSyn UTR act
Nc1c(C(=O)c2ccc(F)cc2)oc2ccccc12	-137*
CCCNC(=O)c1ccc2c(=O)c(O)c(-c3ccsc3)[nH]c2c1	87
CC(C)CC(=O)Nc1cccc(-c2cn3ccsc3n2)c1	-126*
O=c1cccccc1NN=C1CCCCC1	-69*
CCOc1ccc2oc(C(=O)NCC3CCCO3)c(C)c2c1 (stereo not given)	-100*
Fc1ccc(CNc2ncnc3c2cnn3-c2ccccc2)cc1	-71*
CC1CCc2c(C(=O)Nc3ccccn3)csc2C1 (stereo not given)	-116*
C=CCNc1nc(Nc2ccccc2F)nc(OCC)n1	-122*
COc1ccc(-c2noc(C3CCCN(C(=O)Nc4ccccc4)C3)n2)cc1 (stereo not given)	-102*
Cc1cc(SC(C)C(=O)NCC(=O)Nc2ccc(F)c(F)c2F)nc2ccccc12 (stereo not given)	46
O=C(NC12CC3CC(CC(C3)C1)C2)c1ccc(-c2ccc(Cl)cc2)o1	-251*
Cc1ccc(-c2csc(NC(=O)CSc3nc(C)cc(=O)[nH]3)n2)cc1	-115*
O=Nc1c(-c2ccccc2)cc2ccccn12	-211*
CC(C)(C)c1ccc(/C=C2\SC(=O)N(CCNC(=O)c3cccc(S(=O)(=O)N4CCOCC4)c3)C2=O)cc1	-89*
Cc1cccc(-n2ncc3c(NCc4cccs4)ncnc32)c1	-112*
COC(=O)c1ccc2nc(NC(=O)C3CC3)sc2c1	-146*
Cc1ccc(NC(=S)NNC(=O)c2nn(C)cc2Cl)cc1	-90*
O=C1C2C3C=CC(C4CC34)C2C(=O)N1/N=C/c1ccc([N+](=O)[O-])s1 (stereo not given)	-85*
CCCOc1ccccc1/C=C(\C#N)C(=O)Nc1cccnc1	-85*
CCOC(=O)c1sc(Nc2nc(C)cc(C)n2)nc1C	84
CCc1ccc(-c2ccc(C(=O)O)cc2)nc1	-126*
CS(=O)(=O)c1ccccc1-c1nc(-c2ccc(C(F)(F)F)cc2)no1	-62*
O=C(Cn1c(=O)sc2ccccc21)NCc1ccccn1	-68*
CC(C)CC(=O)Nc1ccc(C(=O)Nc2cccc(O)c2)cc1	-151*
CCCCOC(=O)CSc1nc2c(cc1C#N)C(=O)CC(C)(C)C2	-133*
SMILES	aSyn UTR act
COc1cccc(-c2nn(-c3ccccc3)cc2CO)c1	-127*
COCCNC(=S)N1CCC(C(=O)c2ccc3c(c2)OCCO3)CC1	-75*
COc1ccc(-c2cc(-c3ccc(OC)cc3)[nH]n2)cc1	-155*
CC(C)c1ccc(NC(=S)NCc2cccs2)cc1	-86*
COc1ccc(-c2noc(CCCC(=O)NC3CCCC3)n2)cc1	62
Cc1cccc(NC(=O)C2COc3ccccc3O2)n1 (stereo not given)	-71*
O=[N+]([O-])c1cccc(-c2nnc(-c3ccccc3)o2)c1	68
O=C(Nc1cccnc1Cl)c1ccc2c(Cl)c3c(nc2c1)CCC3	-71*
COc1cccc(-c2nn(C)c3sc(C(=O)Nc4ccc5c(c4)OCCO5)cc23)c1	-101*
c1ccc(-c2onc(-c3ccco3)c2-c2ccc3[nH]ccc3c2)cc1	-65*
Cc1cc(C(=O)CSc2nnnn2C)c(C)n1-c1cccc(F)c1	-131*
Cc1nc(N)sc1C(=O)N/N=C/c1ccccc1[N+](=O)[O-]	-133*
COc1ccc(-c2cc(-c3ccc(Cl)cc3)n[nH]2)c(O)c1	-202*
Cc1ccc2nc(-c3cccnc3SCC(=O)N3c4ccccc4CC3C)[nH]c2c1 (stereo not given)	-80*
O=C(/C=C/c1ccco1)Nc1ccc(-c2nc3ccccc3[nH]2)cc1	89
O=C(NCCc1ccc(Cl)cc1)C1CCC(CNc2nc(=S)[nH]c3ccccc23)CC1 (stereo not given)	65
c1ccc(-c2nnc(-c3ccccc3)o2)cc1	-96*
Cc1cccc(NCCC(=O)c2ccc(Br)cc2)c1	-94*
CCc1cc2c(SCC(=O)c3ccccc3)ncnc2s1	-122*
COc1cccc(/C=N/Nc2ncccc2[N+](=O)[O-])c1OC	92
CC(=O)Nc1cccc(NC(=O)C(=O)Nc2ccc3c(c2)N(C(=O)C2CC2)CCC3)c1	-92*
C/C(=N\Nc1cccc([N+](=O)[O-])c1)c1cc2ccccc2o1	-166*
Cc1ccc(/C=C/c2nnc(-c3ccc(C)cc3)o2)cc1	-69*
COc1ccc(-c2cc(C(=O)Nc3cccc(C(C)=O)c3)no2)cc1	-76*
Cc1ccc(NC(=O)c2ccc(S(=O)(=O)NCc3ccco3)cc2)nc1	-131*
SMILES	aSyn UTR act
O=c1cccc2c1c1cc[nH]c3ccc(=O)n2c31	79
c1ccc(CNc2nc3ccccc3[nH]2)cc1	-79*
O=C(CSc1nnc(-c2ccccc2Cl)o1)Nc1ccc2c(c1)OCCO2	-137*
CN1CCN(C(c2ccc(Cl)cc2)c2cc(Cl)c3cccnc3c2O)CC1 (stereo not given)	77
c1ccc(OCCOc2cccc3cccnc23)cc1	-94*
C/C(=N\Nc1cc(N2CCOCC2)ncn1)c1cccc([N+](=O)[O-])c1	-81*
CCOC(=O)C1CCN(c2c(Nc3ccc4c(c3)OCCO4)c(=O)c2=O)CC1	-78*
N#C/C(=C(/O)c1cccc(F)c1)c1nc2ccccc2s1	-149*
CC(C)c1ccc(NCCC(=O)c2cccs2)cc1	-217*
O=S(=O)(c1ccc(Cl)cc1)N1c2ccccc2Oc2nc3ccccc3nc21	-96*
CN(C)N=Nc1ccc(-c2cn(Cc3ccccc3)cn2)cc1	-74*
Cc1ccc(/C=N/NC(=O)NC23CC4CC(CC(C4)C2)C3)o1	-83*
CC(C)c1ccc(CNc2ccc3c(c2)ncn3C)cc1	-206*
Cc1cc(NCCCn2ccnc2)n2nc(C)c(-c3ccccc3)c2n1	-140*
OCCCCCN=c1cc(-c2ccccc2)oc2ccc(Cl)cc12	-747*
C=CCSc1nc2c(cnn2-c2ccccc2)c(=O)n1N	74
COc1cccc2cc(C(=O)OCC(=O)NCc3ccc4c(c3)OCO4)c(=O)oc12	-92*
CSc1nc(-c2ccc(Cl)cc2)nn1C(=O)c1ccccc1	-134*
O=C(CSc1ccc(F)cc1)Nc1ccc(N2CCOCC2)cc1	-74*
O=c1/c(=C/c2ccccn2)sc2nc3ccccc3n12	-174*
CSc1ccc(/C=N/n2c(C)cc(C)cc2=O)cc1	-127*
CC(=O)Cn1ncc(Br)c(Br)c1=O	-87*
COc1ccc(NC(=O)c2ccco2)c([N+](=O)[O-])c1	-76*
CCCCCCc1cc2cc(C(=O)Nc3cccc(OC)c3)c(=O)oc2cc1O	63
Cc1occc1C(=O)NCCc1cccc(Cl)c1	-82*
SMILES	aSyn UTR act
O=C(Nc1ccc(N2CCN(Cc3ccccc3)CC2)cc1)c1ccco1	-86*
O=C(Cc1ccc(Br)cc1)c1ccc(O)cc1O	-121*
c1ccc(Cn2ccc(-c3cnc(-c4ccccc4)s3)n2)cc1	-106*
COc1ccccc1CNC(=O)CSc1ccccc1	-100*
COc1ccc(OC)c(C2C3=C(COC3=O)Nc3cc4c(cc32)OCO4)c1 (stereo not given)	89
CC(C)(C)C(=O)Cn1ncc(N2CCCC2)c(Br)c1=O	-72*
Cc1nc(N/N=C\c2ccc3c(c2)OCO3)sc1C	-128*
O=C(Nc1cccc(Cl)c1)OCc1cncs1	-80*
CCCCc1nc2cc(C(=O)N3CCCC(COC)C3)ccc2o1 (stereo not given)	-86*
CN(C)S(=O)(=O)c1ccc(C(=O)Nc2ccccn2)cc1	-70*
COc1ccc(OCc2cccc(C(=O)NN)c2)cc1	67
CCOc1ccc(C(=O)Nc2c(C(N)=O)oc3ccccc23)cc1	-115*
Cn1c(=O)n(CCOc2ccccc2Cl)c2ccccc21	-99*
O=C(COc1ccc(F)cc1)Nc1nc2c(s1)CCCC2	-92*
